Screening results from PubChem.
E coli growth-1 = E. coli growth inhibition, primary screen, OD600; Escherichia coli growth, 23 h; active compounds read low; OD600 absorbance (test concentration not listed); 330,000 compounds, 0.21% hits; AID 1053175, 2014;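 active means OD600 absorbance below the run mean of sample wells minus 3.6 SD, in any replicate, cut at about 0.56 in these data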
AddAB inh = growth inhibition of E. coli expressing H. pylori AddAB, primary screen, AddAB inhibitor project, absorbance; inhibition, % at 11.9 µM; 330,000 compounds, 0.29% hits; AID 435030, 2010; in the data active means inhibition above about 12%
phage Ecoli inh = growth loss of phage-infected E. coli, primary screen, RecBCD inhibitor project, absorbance, with phage, HTS | inhibition, % at 11.9 µM | 360,000 compounds, 0.26% hits | AID 651602, 2012; in the data active means inhibition above about 11%
Tat export inh = E. coli Tat export inhibitors, primary screen, MC4100, TorA-mCherry reporter, fluorescence, single point | 340,000 compounds, 0.036% hits | inhibition, % at 10 µM;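 active means mean replicate inhibition at least 50% and at least half of replicates individually reaching 50%; inconclusive means only one of the two criteria met; inactive means neither criterion met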;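 further: exported cargo escapes ClpAP degradation while cytoplasmic cargo is degraded and loses fluorescence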
E coli growth-2 = E. coli V3065 growth inhibition, primary screen, counter-screen for AddAB inhibitor project, absorbance, OD600. 18 h. inhibition, % at 11.9 µM. 330,000 compounds, 0.27% hits. AID 449728, 2010;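 active means inhibition above the campaign's mean inhibition across all tested compounds plus 3 SD, cut at about 9.9% in these data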;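 further: uninfected addAB+ strain grown without phage in ampicillin broth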
AddAB conf = growth loss of phage-infected E. coli expressing H. pylori AddAB, confirmation, AddAB inhibitor project, absorbance, E. coli V3065, T4 phage, triplicate; AID 488942, 2010; inhibition, % at 11.9 µM; 880 compounds, 64% hits; shares compounds with AddAB inh; OD; T4 phage with gene 2 nonsense mutations;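 active means mean inhibition above a set limit taken from the earlier primary screen, cut at about 13% in these data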;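 further: higher means less bacterial growth since AddAB block lets phage replicate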
RecBCD counter = growth loss of RecBCD+ E. coli with mutant T4 phage, counter-screen for AddAB inhibitor project, absorbance, V66 E. coli | shares compounds with AddAB inh | inhibition, % at 11.9 µM | 880 compounds, 73% hits | OD growth;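 active means mean inhibition above the mean of solvent-only control wells plus 3 SD, cut at about 4% in these data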;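 further: optical density read after an 18 h incubation at 37 °C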
Bact viability = bacterial viability inhibition counter-screen, confirmation, counter-screen for AddAB inhibitor project, absorbance; shares compounds with AddAB inh; absorbance (AddAB counterscreen); inhibition, % at 11.9 µM; 880 compounds, 35% hits; AID 488956, 2010; in the data active means inhibition above about 25%
A number is an active result; 0 = inactive; ? = inconclusive; - = no result shown. In the library only some 0.51% were active in any assay of this set; here they are far more common.

SMILES	E coli growth-1	AddAB inh	phage Ecoli inh	Tat export inh	E coli growth-2	AddAB conf	RecBCD counter	Bact viability
C=CCOC(=O)C1=CC(c2ccccc2)CC(OCc2ccc(CO)cc2)O1 (stereo unspecified)	0	-	-	-	-	-	-	-
CC(C)C(=O)N1CCN(c2ccc(NC(=O)c3ccc([N+](=O)[O-])o3)cc2)CC1	0	13.2	0	0	0	28.5	0	0
Cc1ccc2nc(-c3ccc(O)cc3)c(Nc3ccc4c(c3)OCCO4)n2c1	0	16.6	0	0	14.1	0	0	0
CC(C)(C)OC(=O)NC(C(=O)OC(C)(C)C)c1ccccc1 (stereo unspecified)	0	-	-	-	-	-	-	-
CCOC(=O)C1C2COc3ccc(Cl)cc3C2N2C(=O)c3cc(OC)ccc3NC(=O)[C@@]12C (stereo partly specified)	0	-	-	-	-	-	-	-
O=C(/C=C/c1ccccc1)NC(=S)NNC(=O)c1cccnc1	0	0	0	0	0	-	-	-
Cn1c(OCc2cccnc2)nc2c1c(=O)n(Cc1ccc(Br)cc1)c(=O)n2C	0	22.9	0	0	84.3	0	0	0
CCn1cc(C(=O)NCCc2ccccc2)c(=O)c2cc(F)c(N3CCN(C)CC3)cc21	0	20.8	0	0	13.2	70.7	0	0
Cc1cc(SCC(=O)N/N=C/c2ccc(O)c(O)c2O)c(C)cc1Br	-	16.1	16.7	0	17.8	0	10.3	0
C#CCOCCOCCOCCNc1nc(N2CCN(C(=O)CCCCCCCCCCNC(=O)C(CCSC)n3cc(CCO)nn3)CC2)nc(N2CCN(C(=O)CCCCCCCCCCNC(=O)C(CCSC)n3cc(CCO)nn3)CC2)n1 (stereo unspecified)	0	-	-	-	-	-	-	-
C#CCOCCOCCOCCNc1nc(N2CCN(C(=O)C(CCC(=O)O)n3cc(C(N)Cc4ccc(O)cc4)nn3)CC2)nc(N2CCN(C(=O)C(CCC(=O)O)n3cc(C(N)Cc4ccc(O)cc4)nn3)CC2)n1 (stereo unspecified)	0	-	-	-	-	-	-	-
CC1(C)C(O)CC[C@@]2(C)C1CC[C@]1(C)C2C(=O)C=C2C3C[C@@](C)(C(=O)O)CC[C@]3(C)CC[C@]21C (stereo partly specified)	0	-	-	-	-	-	-	-
O=C1Nc2ccc(Br)cc2C1(O)c1ccccc1 (stereo unspecified)	0	0	0	0	0	-	-	-
O=C(Nc1ncccn1)c1ccc([N+](=O)[O-])o1	0.49	60	14	0	0	96	5.6	0
C[C@H]1c2cccc(O)c2C(O)=C2C(=O)[C@]3(O)C(O)=C(C(N)=O)C(=O)[C@@H](N(C)C)[C@@H]3[C@@H](O)[C@@H]21	-	97.8	-	146.8	100.0	100.7	100.0	100.7
CCCS(=O)(=O)c1c(S(=O)(=O)CCC)c2c(C)cccn2c1C(=O)N/N=C/c1cc(O)cc(O)c1	-	14	0	0	0	0	6.0	0
Cc1cc2ccccn2c1C(=O)c1ccc([N+](=O)[O-])o1	0	40	12	0	20	95	8.4	40
O=C(NCCCn1ccnc1)C(=O)NCC(c1cccnc1)N1CCN(c2ccccc2)CC1 (stereo unspecified)	0	97	0	0	98	0	0	0
O=C(Nc1ccc(C2=NCCN2)cc1)c1ccc(C(=O)Nc2ccc(C3=NCCN3)cc2)c([N+](=O)[O-])c1	-	27.2	0	63.5	24.6	86.1	28.9	28.4
Cc1cc(C(=O)N2CCN(c3cc(Cl)ccc3C)CC2)on1	0	127	0	0	0	0	0	0
Cc1cc2c(c(=O)o1)C(c1ccc([N+](=O)[O-])o1)C(C#N)=C(N)O2 (stereo unspecified)	0	19.0	0	0	14.8	100.3	8.3	0
Cc1ccccc1Cn1cccc1C=C1C(=N)N2C=CSC2=NC1=O	0	-	-	-	-	-	-	-
COc1ccc(NC(=O)CSc2nc3ncccc3[nH]2)cc1OC	0	13	0	0	0	0	0	0
COc1ccc(C=NNC(=O)Cc2ccc(Cl)cc2)cc1OC	0	-	-	-	-	-	-	-
CCOC(=O)C=CC1CC2(CCO1)SCCCS2 (stereo unspecified)	0	-	-	-	-	-	-	-
SMILES	E coli growth-1	AddAB inh	phage Ecoli inh	Tat export inh	E coli growth-2	AddAB conf	RecBCD counter	Bact viability
CCCNC(=O)c1cn(CC)c2cc(N3CCN(C(=O)c4ccco4)CC3)c(F)cc2c1=O	0.089	94	0	0	58	99	0	58
CCN1/C(=C/C=C/c2oc3ccc(-c4ccccc4)cc3[n+]2CC)Oc2ccc(-c3ccccc3)cc21	0	12	0	0	12	0	5.6	0
Cc1csc(NN=Cc2ccc(O)c([N+](=O)[O-])c2)n1	0	-	-	-	-	-	-	-
O=C(Nc1nnc(N2CCCCCC2)s1)c1cc(-c2ccc(Br)cc2)on1	0	0	0	0	0	-	-	-
CCOc1ccc(NC(=O)Cn2cc(C(C)=O)c3ccccc32)cc1	0	0	0	0	0	-	-	-
O=[N+]([O-])c1cc(O)c2ncccc2c1	0.13	14	0	-	16	34	8.9	0
Cc1noc(NS(=O)(=O)c2ccc(N/C=C/C(=O)c3cccnc3)cc2)c1C	0	13	0	0	0	0	0	0
CCOC(=O)c1ccc(NC(=O)CSc2ccc(-c3cccnc3)nn2)cc1	-	16.0	0	0	0	0	4.1	0
C#Cc1ccc(C2C=C(C(=O)NCc3nc4ccccc4[nH]3)OC(OCC)C2CCCO)cc1 (stereo unspecified)	0	-	-	-	-	-	-	-
Cc1noc(NS(=O)(=O)c2ccc(N/C=C/C(=O)c3ccc(F)cc3)cc2)c1C	0	0	0	0	0	-	-	-
CCOC1OC(C(=O)NC2CC2)=CC(C2CC2)C1CCCO (stereo unspecified)	0	-	-	-	-	-	-	-
C=C(C)C(=O)Nc1cccc(C2=NOC3(C2)CC(C(N)=O)N(C(=O)c2ccccc2C(=O)c2ccccc2)C3)c1 (stereo unspecified)	0	-	-	-	-	-	-	-
COc1ccc(-n2c(Cc3cccn3C)nnc2SCC(=O)Nc2nc(C)cs2)cc1	0	15.4	0	0	0	0	0	0
CCCC(=O)NC(c1ccco1)c1cc([N+](=O)[O-])c2cccnc2c1O (stereo unspecified)	0	0	0	0	0	-	-	-
CC1CN(C(C)CO)C(=O)c2cccc(NC(=O)C3CCCCC3)c2OC1CN(C)C(=O)Nc1ccc2c(c1)OCO2 (stereo unspecified)	0	-	-	-	-	-	-	-
c1ccc(CC2CN=C(Nc3ccccc3)N2CC2CCCCCC2)cc1 (stereo unspecified)	0	-	-	-	-	-	-	-
Cc1ccc(-c2oc3ccccc3c(=O)c2O)cc1	0	13	0	0	13	14	14	0
Cc1ccc(/C=C/C(=O)c2ccccc(=O)c2O)cc1C	0	13.3	0	0	0	0	6.1	0
CC(C)N1C(=O)C2C(c3ccccc3O)NC(C)(C(=O)O)C2C1=O (stereo unspecified)	0	15.1	0	0	0	0	0	0
COC(=O)C1=CC(C(=O)OC)C2C3=C(C(=O)[C@@]2(C)NC(=O)c2ccccc2)C(c2ccccc2)C2C(=O)NC(=O)C2C3C1 (stereo partly specified)	0	-	-	-	-	-	-	-
O=c1nc(C=Cc2cccn2-c2ccc([N+](=O)[O-])cc2)cc(C(F)(F)F)[nH]1	0	-	-	-	-	-	-	-
COc1ccc(C2CC(=O)C=C(c3ccccc3Oc3ccccc3)C2)cc1 (stereo unspecified)	0	-	-	-	-	-	-	-
COc1cccc(/C=N/NC(=O)c2[nH]c(C)c(C(=O)N/N=C/c3cccc(OC)c3O)c2C)c1O	-	27.8	22.2	0	27.7	18.1	21.3	0
CCCCn1c(SCC(=O)c2ccc(O)c(O)c2)nc2ccsc2c1=O	0	15.1	-	0	0	0	4.7	0
COc1ccc(OCC(O)CNc2ccc(Br)cc2)cc1 (stereo unspecified)	0	12	0	0	0	13	9.3	0
